Source: the antibiotic and cytotoxicity screens of Wong et al. (2023)
About 3,300 (8.5%) of roughly 39,000 compounds were called active. The sample as a whole holds a higher share of actives than the screen did.

system: HepG2; test: cytotoxicity call (relative viability < 0.9); conditions: 10 µM

Row | Compound | cytotoxicity call
1 | C[C@@H]1CN([C@@H](C)CO)C(=O)c2cccc(NS(=O)(=O)c3ccccc3)c2O[C@H]1CN(C)S(=O)(=O)c1cn(C)cn1 | inactive
2 | Cc1cn([C@@H]2C[C@H](O)[C@@H](CO)O2)c(=O)[nH]c1=O | inactive
3 | COc1ccc(NC(=O)Nc2cccc3c2O[C@@H](CN(C)Cc2ccc(Cl)c(Cl)c2)[C@@H](C)CN([C@H](C)CO)C3=O)cc1 | active
4 | Cc1ccc(S(=O)(=O)N[C@H]2CC[C@@H](CC(=O)NCc3ccc(Cl)c(Cl)c3)O[C@H]2CO)cc1 | inactive
5 | O=C1NC(=O)[C@@H](c2ccccc2)N1 | inactive
6 | COc1ccc(S(=O)(=O)Nc2cccc3c2O[C@H](CN(C)C(=O)Nc2cccc4ccccc24)[C@@H](C)CN([C@@H](C)CO)C3=O)cc1 | inactive
7 | C[C@@H]1CN([C@@H](C)CO)C(=O)c2cc(NC(=O)Nc3ccccc3)ccc2O[C@@H]1CN(C)S(C)(=O)=O | inactive
8 | C[C@H](CO)N1C[C@H](C)[C@@H](CN(C)C(=O)Nc2cccc3ccccc23)Oc2c(NS(=O)(=O)c3cccs3)cccc2C1=O | inactive
9 | C[C@@H]1CN([C@@H](C)CO)C(=O)c2cccc(NC(=O)NC3CCCCC3)c2O[C@@H]1CN(C)C(=O)Nc1ccc(C(F)(F)F)cc1 | inactive
10 | COc1ccc(S(=O)(=O)Nc2ccc3c(c2)C(=O)N([C@@H](C)CO)C[C@@H](C)[C@@H](CN(C)S(C)(=O)=O)OCCCC[C@@H](C)O3)cc1 | inactive
11 | CCc1cc(C(N)=O)c(N)s1 | inactive
12 | COc1ccc(CN(C)C[C@@H]2OCCCC[C@@H](C)Oc3ccc(NS(=O)(=O)c4cccs4)cc3C(=O)N([C@H](C)CO)C[C@H]2C)cc1 | inactive
13 | C[C@H](CO)N1C[C@H](C)[C@H](CN(C)S(=O)(=O)c2cn(C)cn2)Oc2c(NC(=O)Nc3ccc(F)cc3)cccc2C1=O | inactive
14 | N#C[C@@H]1C(=O)NC(=O)[C@@H](C#N)C12CCCC2 | inactive
15 | Cc1ccc(-c2ccc(OC(=O)c3ccccc3F)cc2)cc1 | inactive
16 | C[C@@H]1CN([C@H](C)CO)C(=O)Cc2cc(NC(=O)Nc3ccc4c(c3)OCO4)ccc2O[C@@H]1CN(C)Cc1ccc(-c2ccccc2)cc1 | active
17 | COC(=O)C(CCCN1C(=O)c2ccccc2C1=O)(NC(C)=O)c1nn[nH]n1 (centres undefined) | active
18 | C[C@@H]1CCCCO[C@@H](CN(C)C(=O)Nc2cccc3ccccc23)[C@H](C)CN([C@@H](C)CO)C(=O)c2cc(NS(=O)(=O)c3cn(C)cn3)ccc2O1 | inactive
19 | C[C@@H]1CN([C@@H](C)CO)C(=O)c2cc(NC(=O)Nc3ccc4c(c3)OCO4)ccc2O[C@H]1CN(C)C(=O)Nc1cccc2ccccc12 | inactive
20 | C[C@@H]1CCCCO[C@@H](CN(C)Cc2ccc(C(F)(F)F)cc2)[C@H](C)CN([C@H](C)CO)C(=O)c2cc(NC(=O)CCCN(C)C)ccc2O1 | inactive
21 | CC1=CC[C@H](C(C)(C)O)CC1 | inactive
22 | CC(=O)OC[C@H]1O[C@@H](NC(N)=O)[C@H](OC(C)=O)[C@@H](OC(C)=O)[C@@H]1OC(C)=O | inactive
23 | COc1ccccc1CNC(=O)C[C@H]1CC[C@H]2[C@@H](COC[C@H](O)CN2C(=O)Nc2ccc(F)cc2)O1 | active

Row | Compound | cytotoxicity call
24 | CC(C)CC#Cc1ccc2c(c1)O[C@H](CN(C)C(=O)Cc1ccccn1)[C@@H](C)CN([C@H](C)CO)S2(=O)=O | inactive
25 | C[C@@H]1CCCCO[C@H](CN(C)C(=O)c2ccccc2)[C@@H](C)CN([C@@H](C)CO)C(=O)c2cc(NC(=O)Nc3ccc4c(c3)OCO4)ccc2O1 | inactive
26 | C[C@H]1CCCCO[C@@H](CN(C)Cc2ccc3c(c2)OCO3)[C@@H](C)CN([C@@H](C)CO)C(=O)c2cc(NS(=O)(=O)c3ccc(F)cc3)ccc2O1 | inactive
27 | C[C@@H]1CN([C@H](C)CO)C(=O)Cc2cc(NC(=O)Nc3cccc4ccccc34)ccc2O[C@H]1CN(C)Cc1ccc2c(c1)OCO2 | inactive
28 | COc1ccc(CN(C)C[C@@H]2OCCCC[C@@H](C)Oc3ccc(NC(=O)NC4CCCCC4)cc3C(=O)N([C@H](C)CO)C[C@H]2C)cc1 | inactive
29 | NC(=O)CSc1nc(N)cc(N)n1 | inactive
30 | C[C@H]1CN([C@@H](C)CO)C(=O)Cc2cc(N(C)C)ccc2O[C@H]1CN(C)S(=O)(=O)c1ccc(Cl)cc1 | active
31 | C[C@@H]1CCCCO[C@@H](CN(C)C(=O)C2CCCCC2)[C@H](C)CN([C@@H](C)CO)C(=O)c2cc(NC(=O)Nc3ccc(F)cc3)ccc2O1 | inactive
32 | Cl.O=c1n(CCCN2CCN(c3cccc(Cl)c3)CC2)nc2ccccn12 | inactive
33 | Cn1cc(C[C@@H](N)C(=O)O)c2ccccc21 | inactive
34 | C[C@@H]1CCCCO[C@H](CN(C)C(=O)Nc2ccc(C(F)(F)F)cc2)[C@H](C)CN([C@H](C)CO)C(=O)c2cc(NS(=O)(=O)c3ccccc3)ccc2O1 | active
35 | Cc1ccc(S(=O)(=O)Nc2ccc3c(c2)C(=O)N([C@@H](C)CO)C[C@@H](C)[C@H](CN(C)Cc2ccc(C(F)(F)F)cc2)O3)cc1 | inactive
36 | C[C@@H]1CN([C@@H](C)CO)C(=O)Cc2cc(NC(=O)Cc3cn(C)c4ccccc34)ccc2O[C@@H]1CN(C)C(=O)Nc1ccc(C(F)(F)F)cc1 | inactive
37 | C[C@H]1CN([C@@H](C)CO)C(=O)Cc2cc(NS(=O)(=O)c3cccs3)ccc2O[C@@H]1CN(C)S(=O)(=O)c1cn(C)cn1 | inactive
38 | C[C@@H]1CN([C@@H](C)CO)C(=O)c2cc(NC(=O)C3CCCCC3)ccc2O[C@@H](C)CCCCO[C@@H]1CN(C)Cc1ccc(C(F)(F)F)cc1 | inactive
39 | C[C@H]1CN([C@@H](C)CO)C(=O)c2cc(C#Cc3ccncc3)cnc2O[C@H]1CN(C)C(=O)c1ccccc1F | inactive
40 | C[C@@H]1CN([C@@H](C)CO)C(=O)c2c(c3ccccc3n2C)-c2ccccc2CO[C@H]1CN(C)C(=O)CCC(F)(F)F | inactive
41 | C[C@H](CO)N1C[C@H](C)[C@H](CN(C)C(=O)c2cccnc2)Oc2cc(C#CC3(O)CCCC3)ccc2S1(=O)=O | inactive
42 | C[C@H](CO)N1C[C@H](C)[C@H](CN(C)Cc2cccc(C(F)(F)F)c2)Oc2ncc(/C=C/c3ccccc3)cc2C1=O | active
43 | C[C@H]1CN([C@@H](C)CO)C(=O)c2cc(C#CCN(C)C)cnc2O[C@H]1CN(C)S(=O)(=O)c1ccccc1 | inactive
44 | C[C@@H]1CN([C@H](C)CO)C(=O)c2cc(NC(=O)Nc3ccc(C(F)(F)F)cc3)ccc2O[C@@H](C)CCCCO[C@@H]1CN(C)C(=O)NC1CCCCC1 | inactive
45 | Cc1ccc(S(=O)(=O)N(C)C[C@H]2OCCCC[C@@H](C)Oc3ccc(NC(=O)Nc4c(C)noc4C)cc3C(=O)N([C@H](C)CO)C[C@@H]2C)cc1 | inactive
46 | O=C(N[C@@H]1CC(=O)N(C2CC2)C1)C1CCC1 | inactive

Row | Compound | cytotoxicity call
47 | O=C(NC1(c2ccccc2)CC1)c1c(CN2CCC(N3CCCCC3)CC2)c(-c2cccc(C(F)(F)F)c2)nc2cc(Br)ccc12 | active
48 | C[C@@H]1CC[C@]2(C(=O)O[C@@H]3O[C@H](CO)[C@@H](O)[C@H](O)[C@H]3O)CC[C@]3(C)C(=CC[C@H]4[C@@]5(C)C[C@@H](O)[C@H](O)[C@@](C)(CO)[C@@H]5CC[C@]43C)[C@@H]2[C@]1(C)O | inactive
49 | C[C@H]1CN([C@@H](C)CO)C(=O)Cc2cc(N(C)C)ccc2O[C@H]1CN(C)S(=O)(=O)c1ccc(F)cc1 | inactive
50 | COc1ccccc1-c1ccc2c(c1)O[C@@H](CN(C)C(=O)c1ccncc1)[C@@H](C)CN([C@@H](C)CO)S2(=O)=O | inactive
51 | C[C@@H]1CN([C@@H](C)CO)C(=O)Cc2cc(NC(=O)Nc3ccc(C(F)(F)F)cc3)ccc2O[C@@H]1CN(C)Cc1ccc(-c2ccccc2)cc1 | active
52 | CN1C(=O)c2cc(NC(=O)c3cscn3)ccc2OC[C@@H]2O[C@H](CC(=O)N3CCOCC3)CC[C@@H]21 | inactive
53 | C[C@@H]1CN([C@H](C)CO)C(=O)c2cc(NC(=O)Nc3ccc(C(F)(F)F)cc3)ccc2O[C@@H](C)CCCCO[C@@H]1CN(C)Cc1ccncc1 | active
54 | C[C@@H]1CN([C@@H](C)CO)C(=O)c2cc(NC(=O)C3CCCCC3)ccc2O[C@@H](C)CCCCO[C@@H]1CN(C)Cc1ccc2c(c1)OCO2 | inactive
55 | C[C@@H]1CCCCO[C@@H](CN(C)CC2CC2)[C@H](C)CN([C@H](C)CO)C(=O)c2cc(NC(=O)Nc3ccc(C(F)(F)F)cc3)ccc2O1 | inactive
56 | C[C@@H]1CCCCO[C@H](CN(C)Cc2ccccc2)[C@@H](C)CN([C@H](C)CO)C(=O)c2cc(NC(=O)NC3CCCCC3)ccc2O1 | inactive
57 | CCOC(=O)[C@H]1C/C=C/C[C@H](C(=O)OCC)C(=O)O[C@H]2[C@@H](OC)O[C@H](CO)[C@@H](OC(=O)Nc3cccc(F)c3)[C@@H]2OC1=O | active
58 | C[C@@H]1CN([C@H](C)CO)C(=O)c2cc(-c3cccnc3)cnc2O[C@@H]1CN(C)Cc1ccc(Oc2ccccc2)cc1 | inactive
59 | Cc1ccc(S(=O)(=O)Nc2ccc3c(c2)C(=O)N([C@H](C)CO)C[C@@H](C)[C@H](CN(C)C(=O)Nc2ccc(F)cc2)OCCCC[C@H](C)O3)cc1 | active
60 | Cc1cc(C)c2ccc(Cl)nc2n1 | inactive
61 | C[C@@H]1CN([C@H](C)CO)C(=O)c2cc(NC(=O)Nc3ccc4c(c3)OCO4)ccc2O[C@@H](C)CCCCO[C@@H]1CN(C)S(=O)(=O)c1ccccc1 | inactive
62 | Cc1noc(C)c1NC(=O)Nc1ccc2c(c1)C(=O)N([C@H](C)CO)C[C@@H](C)[C@@H](CN(C)Cc1ccc3c(c1)OCO3)OCCCC[C@H](C)O2 | inactive
63 | COc1ccc(NC(=O)[C@@H]2[C@H](c3ccc(C)cc3)CC(=O)N2C(=O)OCc2ccccc2)c2ncccc12 | inactive
64 | C[C@@H]1CN([C@@H](C)CO)C(=O)c2cc(NC(=O)Nc3ccc(C(F)(F)F)cc3)ccc2O[C@@H]1CN(C)Cc1ccc(C(F)(F)F)cc1 | active
65 | C=CCOC(=O)[C@H]1[C@@H]2C(=O)O[C@@H](c3ccccc3)[C@@H](c3ccccc3)N2[C@@H](c2ccc(OCCOC(=O)[C@H]3C[C@H]4C(=O)N[C@@H](CC(C)C)C(=O)N4[C@H]3c3ccc(O)cc3)cc2)[C@]12C(=O)Nc1ccc(I)cc12 | inactive
66 | CC(=O)N[C@@H]1C[C@H](O)[C@@H](O)CCC(=O)N[C@H](c2ccccc2)COC1=O | inactive
67 | CC(=O)c1ccc(S(=O)(=O)N2[C@@H]3CC[C@@H](C3)[C@H]2c2nc3cccc(OCc4ccc(F)cc4)c3[nH]2)cc1 | inactive
68 | CN(C)c1nc(SCC(N)=O)nc(N(C)C)n1 | inactive
69 | COCC#Cc1ccc([C@H]2[C@@H](CO)N3C(=O)CN(C(=O)c4ccncc4)C[C@@H]23)cc1 | inactive
